# Measured values reported in the supplement of paper PMC3334620.
# Over roughly 33,000 sequences, “E-score (-0.5 to 0.5)” has its median near -0.054; the highest 2% begin near 0.39. Shown is part of a subset that was picked to be rich in the highest values.
# Target: Ylr278c (UniProt Q05854)
# Assay: PBM E-score (8-mer binding enrichment) (E-score (-0.5 to 0.5)); higher = stronger / more preferred TF binding
# Conditions: protein concentration: 200 nM; construct: GST-DNA-binding domain
# Method: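 Universal 'all 10-mer' protein binding microarrays (Agilent AMADID 015681) probed with GST-tagged S. cerevisiae TFs (full-length or DBD) made by in vitro transcription/translation (PURExpress), about 100-200 nM. Bound TF was detected with fluorescent anti-GST. Each ungapped 8-mer (which stands for itself and its reverse complement) is scored by the PBM enrichment score (E-score), a modified Wilcoxon-Mann-Whitney statistic from -0.5 to +0.5, computed with the Universal PBM Analysis Suite. Scale: above 0.35 generally sequence-specific binding.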
# Chain of UniProt Q05854 (Q05854 whole entry): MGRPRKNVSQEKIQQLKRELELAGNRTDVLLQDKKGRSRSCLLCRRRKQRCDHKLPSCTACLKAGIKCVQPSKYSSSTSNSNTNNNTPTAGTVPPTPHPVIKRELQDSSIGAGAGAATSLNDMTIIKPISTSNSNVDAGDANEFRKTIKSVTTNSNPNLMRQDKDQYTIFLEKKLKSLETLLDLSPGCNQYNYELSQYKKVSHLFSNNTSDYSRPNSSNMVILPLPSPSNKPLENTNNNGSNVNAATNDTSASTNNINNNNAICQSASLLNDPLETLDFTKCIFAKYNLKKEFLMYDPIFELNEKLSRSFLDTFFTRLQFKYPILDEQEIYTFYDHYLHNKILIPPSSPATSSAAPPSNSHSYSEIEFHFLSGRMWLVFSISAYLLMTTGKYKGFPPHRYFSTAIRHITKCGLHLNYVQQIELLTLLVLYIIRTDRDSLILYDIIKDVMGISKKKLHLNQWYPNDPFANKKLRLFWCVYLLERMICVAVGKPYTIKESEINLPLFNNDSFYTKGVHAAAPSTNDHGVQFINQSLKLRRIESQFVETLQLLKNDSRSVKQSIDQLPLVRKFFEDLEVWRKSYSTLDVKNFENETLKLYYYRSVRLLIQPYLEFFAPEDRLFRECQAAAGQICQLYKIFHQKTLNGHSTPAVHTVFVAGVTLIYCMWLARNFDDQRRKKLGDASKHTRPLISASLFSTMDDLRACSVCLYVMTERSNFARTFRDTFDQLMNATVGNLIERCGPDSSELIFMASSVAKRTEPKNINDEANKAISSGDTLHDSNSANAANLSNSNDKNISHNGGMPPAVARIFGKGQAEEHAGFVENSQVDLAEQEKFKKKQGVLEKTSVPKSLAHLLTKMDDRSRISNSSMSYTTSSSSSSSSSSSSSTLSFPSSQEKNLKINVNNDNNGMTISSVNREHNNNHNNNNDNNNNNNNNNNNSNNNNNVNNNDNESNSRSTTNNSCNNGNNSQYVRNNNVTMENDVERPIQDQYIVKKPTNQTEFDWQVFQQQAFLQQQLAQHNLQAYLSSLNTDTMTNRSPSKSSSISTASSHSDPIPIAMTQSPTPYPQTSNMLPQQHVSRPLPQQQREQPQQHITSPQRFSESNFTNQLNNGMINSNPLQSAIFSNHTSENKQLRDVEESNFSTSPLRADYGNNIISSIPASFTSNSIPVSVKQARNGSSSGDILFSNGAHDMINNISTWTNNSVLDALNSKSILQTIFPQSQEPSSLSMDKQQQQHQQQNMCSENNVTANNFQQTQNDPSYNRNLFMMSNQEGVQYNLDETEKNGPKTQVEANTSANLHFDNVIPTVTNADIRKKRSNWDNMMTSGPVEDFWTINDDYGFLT
row,Sequence,PBM E-score
1,ATTCTCCG,0.474
2,CCTCCCTC,0.0572
3,CAGAGTAG,-0.16
4,AAACTCCT,0.23
5,AGAGATAG,-0.0754
6,CATCCCGA,0.262
7,CCGGAATC,0.435
8,TCGGTCAA,0.0369
9,CGGAACTA,0.422
10,CTGACATC,-0.0317
11,CTCAGTCA,-0.282
12,AGACAGTC,-0.129
13,GCGGACCC,0.354
14,GTTCTAGA,0.0109
15,GTCAGGAC,-0.266
16,TACGCGAA,-0.0238
17,ATGCCCCA,-0.0328
18,CCGGAAAA,0.453
19,AGAGGCTA,-0.164
20,ATATTCCG,0.43
21,CGACCCCG,0.247
22,CAACCCCG,0.397
23,TGGTTCAA,-0.118
24,CATTCCTA,-0.212
25,GAAACCAA,0.0455

row,Sequence,PBM E-score
1,ACTCCGGC,0.476
2,AGCGGAAT,0.385
3,TGTGTCAA,-0.227
4,TACCAGGA,-0.0496
5,AGCTCCAC,-0.0221
6,AGGAGCGA,-0.0963
7,CCCTAGCG,-0.352
8,TACGCCGA,0.293
9,CGGACCGA,0.409
10,CGGCGGCC,0.322
11,GTAAATGA,0.024
12,ATTCCCCC,0.162
13,ATCGGGGG,0.209
14,CAGAGACG,-0.0283
15,GAGTCTCC,0.291
16,CATCGGTC,0.15
17,ACGCCCGG,0.305
18,CGAAAGCG,-0.00844
19,CACGGATC,0.242
20,AGGCGGGG,0.221
21,CAACTTAG,0.0176
22,CCCGGCGG,0.396
23,CCCTTAGA,-0.393
24,ACTCCTAT,-0.0311
25,CTCCGGAC,0.477

row,Sequence,PBM E-score
1,ACCTCTGA,-0.0775
2,AAGCCCAG,-0.143
3,CCAGAGCG,-0.00204
4,ACCGAGAA,0.109
5,CCTCCGCC,0.413
6,AACTTCTG,-0.197
7,ACTCCGTA,0.443
8,ACTCAATA,-0.101
9,AGGTTCAG,0.0375
10,TCCCCGGA,0.435
11,GCGGAAAA,0.379
12,AAAAGCCC,0.151
13,AATCCCCA,-0.0702
14,ATGCCGCC,0.325
15,CCGCTGCA,0.0719
16,AATGCCGT,0.381
17,CCGGAGGA,0.465
18,GGTCCAAC,0.00905
19,ATCTCGGA,0.406
20,ATCGCCGC,0.295
21,TAACCGCA,0.0534
22,GCGGGGTA,0.323
23,CGCTCGGA,0.408
24,GAACCGGC,0.283
25,AAGTCGCT,-0.163

row,Sequence,PBM E-score
1,ACCCGGAC,0.396
2,AGGGTGCC,-0.211
3,ACCGCCGC,0.235
4,AGGCCGTA,0.0868
5,CACCGCCC,0.218
6,CCCCCGAC,0.228
7,TACTCCAA,-0.243
8,GTCTCCTA,-0.166
9,CGAATGGA,-0.121
10,TAATCGAA,-0.0147
11,GCCAGTTA,-0.0644
12,ATCCCCGG,0.425
13,CCCGGCCG,0.354
14,CATTTGAG,-0.0532
15,CATCGGGG,0.314
16,ATGAATTA,-0.228
17,ACACCGCC,0.199
18,ACGCCGTA,0.0546
19,CCGGGTTC,0.337
20,GCCCGGCC,0.32
21,CTCTGCTA,-0.128
22,CATCACGC,0.0744
23,CGGAATTA,0.466
24,GACAATTA,0.0117
25,CGAACTAA,-0.0681

row,Sequence,PBM E-score
1,ATAACTGG,-0.0346
2,ACGACACC,0.0263
3,CCCCGCAG,0.302
4,CCGCGGGC,0.367
5,CGAAGCGC,0.197
6,ATGTCGGG,0.222
7,CCCCGACA,0.301
8,CACTCCAC,-0.139
9,GAGCGCCC,0.00794
10,GTTCGGCA,0.134
11,CTCAAAGA,-0.2
12,GGGAGGTA,-0.0269
13,ATGCGATA,-0.0857
14,GGGAATCA,-0.0137
15,AAGCCCGA,0.27
16,GGCCTTAA,-0.0388
17,GGATCTGA,0.00665
18,CGGATGTA,0.307
19,AACCAGGG,-0.155
20,ACCTCCGC,0.425
21,CGAGCTGC,-0.00491
22,CAGTGGCA,-0.225
23,CCCCGGAG,0.48
24,AAGTGGGG,0.0493
25,CAACACTC,0.133

row,Sequence,PBM E-score
1,CAGTCATG,-0.129
2,TAGGGACA,-0.0143
3,AGGAATTA,0.0107
4,CCTAGCTA,-0.246
5,GGGACTAA,-0.0466
6,CCGAGACG,0.134
7,GATCGGAC,0.434
8,GGGGAGAA,0.0935
9,CAACTGGG,-0.0669
10,AGCCCTTA,-0.232
11,GCGGCGGA,0.453
12,GACGGAGA,0.453
13,CGCCTCCG,0.398
14,ATGGCTGA,-0.344
15,CAGTCCGA,0.402
16,ACCGCTAG,-0.19
17,GGACCGGA,0.442
18,ATTTCATC,0.166
19,ATAGACCG,0.0141
20,AGGCCACG,-0.0792
21,AGACCGAT,0.163
22,CGGAAAAC,0.373
23,TAGTACGA,-0.0816
24,CGTCCGAG,0.296
25,AACCCGGG,0.319

row,Sequence,PBM E-score
1,GGCGACGA,-0.172
2,GGTCGGAC,0.355
3,CATCCGGC,0.354
4,ACCTCCGG,0.47
5,AATTGCAC,-0.054
6,CATCGGGC,0.211
7,CACGCGGA,0.379
8,CACTTGCC,0.0403
9,CTCCGGCC,0.455
10,ATCGCCAT,-0.0309
11,AATTAACA,-0.128
12,TAGCTTAA,-0.198
13,ACGCCGCC,0.279
14,GCATCGGA,0.437
15,CGGACATA,0.454
16,CACCCCCG,0.145
17,AATCTCCG,0.484
18,GCTTTCCA,-0.0584
19,ATCCGCAT,0.263
20,CCGGGGAC,0.242
21,CGTTTAAC,-0.174
22,CGCCGGCA,0.39
23,ACCGCGGG,0.299
